Experimental findings from ChEMBL document CHEMBL1961873, “Compounds: GSK PKIS; Assays: Nanosyn kinase panel” (2012) are described below.

What is called inhibition is the drop in the measured response relative to a control, in per cent.

The target of test [1] is T1, Tyrosine-protein kinase ITK/TSK (Homo sapiens) (UniProt Q08881).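 Note: values are mean percent inhibition of ITK from the GSK PKIS screen.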
T1 sequence (whole entry): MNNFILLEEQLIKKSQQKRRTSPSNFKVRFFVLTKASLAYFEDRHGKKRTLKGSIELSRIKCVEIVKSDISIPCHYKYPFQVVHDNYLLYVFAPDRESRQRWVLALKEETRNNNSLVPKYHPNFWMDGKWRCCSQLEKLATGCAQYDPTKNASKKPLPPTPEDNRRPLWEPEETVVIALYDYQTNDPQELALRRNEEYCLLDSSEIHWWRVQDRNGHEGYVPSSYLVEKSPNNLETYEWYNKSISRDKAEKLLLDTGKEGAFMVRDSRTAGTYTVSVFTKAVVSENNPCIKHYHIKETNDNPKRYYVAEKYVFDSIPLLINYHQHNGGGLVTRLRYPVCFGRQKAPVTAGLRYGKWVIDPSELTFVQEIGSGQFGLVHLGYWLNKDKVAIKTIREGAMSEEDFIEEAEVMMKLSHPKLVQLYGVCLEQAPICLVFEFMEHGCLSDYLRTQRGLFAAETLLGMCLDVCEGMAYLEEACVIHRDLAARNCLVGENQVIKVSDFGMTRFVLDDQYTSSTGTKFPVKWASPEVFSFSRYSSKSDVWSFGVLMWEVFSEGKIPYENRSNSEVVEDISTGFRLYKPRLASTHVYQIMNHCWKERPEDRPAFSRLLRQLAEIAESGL
As to conditions: at 1 µM.

Test [2] has as its target Tyrosine-protein kinase JAK1 (Homo sapiens) (UniProt P23458). The settings on record: at 0.1 µM.
The target is the same in test [3]. As to conditions: at 1 µM.
The target of test [4] is Tyrosine-protein kinase JAK2 (Homo sapiens) (UniProt O60674). The settings on record: at 0.1 µM.
The target is the same in test [5]. The settings on record: at 1 µM.
Test [6] deals with T2, Tyrosine-protein kinase JAK3 (Homo sapiens) (UniProt P52333).
T2 sequence (whole entry): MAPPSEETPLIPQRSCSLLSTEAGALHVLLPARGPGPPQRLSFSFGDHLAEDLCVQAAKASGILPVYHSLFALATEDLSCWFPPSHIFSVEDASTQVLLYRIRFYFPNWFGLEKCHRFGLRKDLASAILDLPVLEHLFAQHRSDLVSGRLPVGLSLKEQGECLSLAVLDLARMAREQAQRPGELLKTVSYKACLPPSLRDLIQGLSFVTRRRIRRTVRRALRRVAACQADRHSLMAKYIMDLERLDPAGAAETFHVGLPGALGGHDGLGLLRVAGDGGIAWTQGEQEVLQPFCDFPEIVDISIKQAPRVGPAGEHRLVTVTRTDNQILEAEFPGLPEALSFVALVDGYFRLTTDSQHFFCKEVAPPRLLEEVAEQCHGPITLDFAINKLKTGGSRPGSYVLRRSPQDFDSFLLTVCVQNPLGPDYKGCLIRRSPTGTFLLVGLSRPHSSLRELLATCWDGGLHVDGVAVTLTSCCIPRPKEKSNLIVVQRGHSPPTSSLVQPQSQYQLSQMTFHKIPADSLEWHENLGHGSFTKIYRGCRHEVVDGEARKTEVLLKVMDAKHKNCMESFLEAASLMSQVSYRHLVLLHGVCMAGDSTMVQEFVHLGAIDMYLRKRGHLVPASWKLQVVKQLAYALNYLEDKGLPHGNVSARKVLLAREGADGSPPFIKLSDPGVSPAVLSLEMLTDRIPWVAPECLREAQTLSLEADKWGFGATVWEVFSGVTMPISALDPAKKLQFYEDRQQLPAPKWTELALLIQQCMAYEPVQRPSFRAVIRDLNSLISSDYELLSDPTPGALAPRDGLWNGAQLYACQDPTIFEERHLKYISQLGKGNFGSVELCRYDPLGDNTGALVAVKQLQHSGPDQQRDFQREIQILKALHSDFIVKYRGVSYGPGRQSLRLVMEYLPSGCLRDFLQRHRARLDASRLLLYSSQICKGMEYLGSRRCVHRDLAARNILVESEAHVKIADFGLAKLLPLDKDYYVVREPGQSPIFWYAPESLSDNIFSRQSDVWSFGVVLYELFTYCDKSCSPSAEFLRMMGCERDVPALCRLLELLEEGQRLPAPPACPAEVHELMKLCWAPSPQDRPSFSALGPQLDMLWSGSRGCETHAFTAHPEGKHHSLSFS
The settings on record: at 0.1 µM.

For test [7], the target named is T2, Tyrosine-protein kinase JAK3 (Homo sapiens). The settings on record: at 1 µM.
In test [8] the target is Vascular endothelial growth factor receptor 2 (Homo sapiens) (UniProt P35968). The settings on record: at 0.1 µM.
The target is the same in test [9]. As to conditions: at 1 µM.
Test [10] deals with Mast/stem cell growth factor receptor Kit (Homo sapiens) (UniProt P10721). The settings on record: at 0.1 µM.
The target is the same in test [11]. The settings on record: at 1 µM.
Test [12] deals with Mast/stem cell growth factor receptor Kit (Homo sapiens), P10721 [D816V]. As to conditions: at 0.1 µM.
Test [13] shares this test system. As to conditions: at 1 µM.
In test [14] the test system is Mast/stem cell growth factor receptor Kit (Homo sapiens), P10721 [T670I]. The settings on record: at 0.1 µM.
Test [15] has the same test system. As to conditions: at 1 µM.
The subject of test [16] is Mast/stem cell growth factor receptor Kit (Homo sapiens), P10721 [V560G]. The settings on record: at 0.1 µM.
Test [17] shares this test system. As to conditions: at 1 µM.
For test [18], the target named is Tyrosine-protein kinase Lck (Homo sapiens) (UniProt P06239). The settings on record: at 0.1 µM.
Test [19] has the same target. As to conditions: at 1 µM.
Test [20] deals with Leukocyte tyrosine kinase receptor (Homo sapiens) (UniProt P29376). The settings on record: at 0.1 µM.

Molecules are shown by their SMILES.

Chain of Leukocyte tyrosine kinase receptor (Homo sapiens) (P29376 whole entry): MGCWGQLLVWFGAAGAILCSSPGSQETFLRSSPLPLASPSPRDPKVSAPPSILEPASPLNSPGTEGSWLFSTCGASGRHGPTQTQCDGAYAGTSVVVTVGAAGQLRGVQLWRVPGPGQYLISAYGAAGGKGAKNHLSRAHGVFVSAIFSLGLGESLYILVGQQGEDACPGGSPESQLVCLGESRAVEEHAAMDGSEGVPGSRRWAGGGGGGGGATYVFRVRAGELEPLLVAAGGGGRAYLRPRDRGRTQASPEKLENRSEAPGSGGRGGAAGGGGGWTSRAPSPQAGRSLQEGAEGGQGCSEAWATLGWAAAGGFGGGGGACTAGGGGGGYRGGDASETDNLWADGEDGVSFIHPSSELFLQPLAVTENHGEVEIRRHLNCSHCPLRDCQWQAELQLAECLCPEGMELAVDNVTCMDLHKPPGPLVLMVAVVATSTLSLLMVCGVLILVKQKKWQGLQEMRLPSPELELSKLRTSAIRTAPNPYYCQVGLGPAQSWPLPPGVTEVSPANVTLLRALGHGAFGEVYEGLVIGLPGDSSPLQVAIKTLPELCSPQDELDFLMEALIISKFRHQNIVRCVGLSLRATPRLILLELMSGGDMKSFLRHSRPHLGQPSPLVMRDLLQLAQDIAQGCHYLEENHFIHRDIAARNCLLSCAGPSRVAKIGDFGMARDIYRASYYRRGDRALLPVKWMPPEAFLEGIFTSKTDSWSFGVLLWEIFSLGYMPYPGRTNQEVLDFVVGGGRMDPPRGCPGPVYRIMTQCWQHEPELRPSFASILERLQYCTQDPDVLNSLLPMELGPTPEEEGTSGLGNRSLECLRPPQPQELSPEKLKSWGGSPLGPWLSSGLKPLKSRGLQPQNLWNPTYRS
Chain of Mast/stem cell growth factor receptor Kit (Homo sapiens), P10721 [T670I] (P10721 whole entry T670I): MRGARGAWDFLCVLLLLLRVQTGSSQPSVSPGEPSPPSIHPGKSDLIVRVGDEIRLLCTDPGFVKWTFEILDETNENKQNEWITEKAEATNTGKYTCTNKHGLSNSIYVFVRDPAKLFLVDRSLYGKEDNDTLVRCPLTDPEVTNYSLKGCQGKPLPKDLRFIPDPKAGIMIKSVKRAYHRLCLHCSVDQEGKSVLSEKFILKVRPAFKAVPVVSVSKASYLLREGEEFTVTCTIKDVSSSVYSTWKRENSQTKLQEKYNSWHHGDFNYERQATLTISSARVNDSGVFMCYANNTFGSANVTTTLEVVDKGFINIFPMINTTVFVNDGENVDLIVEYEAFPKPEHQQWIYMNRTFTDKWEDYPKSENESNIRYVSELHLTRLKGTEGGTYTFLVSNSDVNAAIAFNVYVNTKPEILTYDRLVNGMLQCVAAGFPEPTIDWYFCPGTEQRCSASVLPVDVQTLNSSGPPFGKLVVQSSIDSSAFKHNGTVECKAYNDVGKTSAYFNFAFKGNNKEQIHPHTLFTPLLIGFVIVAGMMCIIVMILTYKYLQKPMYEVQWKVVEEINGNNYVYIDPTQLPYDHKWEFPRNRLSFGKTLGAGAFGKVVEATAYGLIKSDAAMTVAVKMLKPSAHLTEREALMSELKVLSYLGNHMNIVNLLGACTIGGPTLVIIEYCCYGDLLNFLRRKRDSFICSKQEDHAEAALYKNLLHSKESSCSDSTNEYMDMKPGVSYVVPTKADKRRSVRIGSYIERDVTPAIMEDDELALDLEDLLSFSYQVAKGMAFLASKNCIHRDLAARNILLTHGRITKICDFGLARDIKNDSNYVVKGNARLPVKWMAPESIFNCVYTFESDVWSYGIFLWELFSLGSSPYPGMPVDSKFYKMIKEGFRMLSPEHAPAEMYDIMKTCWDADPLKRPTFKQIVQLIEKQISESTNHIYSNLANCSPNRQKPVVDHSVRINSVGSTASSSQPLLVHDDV
Chain of Vascular endothelial growth factor receptor 2 (Homo sapiens) (P35968 whole entry): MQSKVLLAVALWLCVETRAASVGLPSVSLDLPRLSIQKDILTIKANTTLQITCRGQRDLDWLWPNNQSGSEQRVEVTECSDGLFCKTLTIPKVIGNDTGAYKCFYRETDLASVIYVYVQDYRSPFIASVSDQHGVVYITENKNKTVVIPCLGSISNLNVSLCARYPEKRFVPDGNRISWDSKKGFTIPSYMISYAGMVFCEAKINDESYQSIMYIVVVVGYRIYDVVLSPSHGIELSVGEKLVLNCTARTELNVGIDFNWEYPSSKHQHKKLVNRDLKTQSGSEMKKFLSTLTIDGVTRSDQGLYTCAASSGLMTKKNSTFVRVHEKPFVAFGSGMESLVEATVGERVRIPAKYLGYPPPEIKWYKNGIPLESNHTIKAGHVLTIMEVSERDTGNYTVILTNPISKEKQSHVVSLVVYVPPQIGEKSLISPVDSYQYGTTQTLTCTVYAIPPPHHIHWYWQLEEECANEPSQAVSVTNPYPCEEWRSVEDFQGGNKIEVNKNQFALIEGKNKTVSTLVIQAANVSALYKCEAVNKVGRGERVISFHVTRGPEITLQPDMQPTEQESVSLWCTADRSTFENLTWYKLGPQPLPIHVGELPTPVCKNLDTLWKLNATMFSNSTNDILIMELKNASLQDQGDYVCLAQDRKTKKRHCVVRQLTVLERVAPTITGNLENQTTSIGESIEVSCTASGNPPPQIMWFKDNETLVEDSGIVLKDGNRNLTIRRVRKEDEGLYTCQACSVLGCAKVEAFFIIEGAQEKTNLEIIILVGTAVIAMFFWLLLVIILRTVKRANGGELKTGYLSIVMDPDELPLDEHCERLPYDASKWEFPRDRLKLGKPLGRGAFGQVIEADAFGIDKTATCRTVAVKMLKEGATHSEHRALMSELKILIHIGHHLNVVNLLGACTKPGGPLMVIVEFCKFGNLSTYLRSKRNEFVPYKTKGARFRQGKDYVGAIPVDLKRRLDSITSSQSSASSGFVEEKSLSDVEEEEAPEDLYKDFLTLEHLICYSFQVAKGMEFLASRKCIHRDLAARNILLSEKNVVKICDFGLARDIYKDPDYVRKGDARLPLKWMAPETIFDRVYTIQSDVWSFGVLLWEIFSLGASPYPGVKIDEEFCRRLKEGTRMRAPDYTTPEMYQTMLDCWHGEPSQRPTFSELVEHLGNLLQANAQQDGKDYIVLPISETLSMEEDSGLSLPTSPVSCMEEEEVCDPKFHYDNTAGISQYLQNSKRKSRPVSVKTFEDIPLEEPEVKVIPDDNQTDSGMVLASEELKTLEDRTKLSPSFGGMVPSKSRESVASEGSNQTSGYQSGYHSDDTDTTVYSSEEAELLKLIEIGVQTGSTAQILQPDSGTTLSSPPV
Chain of Tyrosine-protein kinase Lck (Homo sapiens) (P06239 2-509 limits assumed): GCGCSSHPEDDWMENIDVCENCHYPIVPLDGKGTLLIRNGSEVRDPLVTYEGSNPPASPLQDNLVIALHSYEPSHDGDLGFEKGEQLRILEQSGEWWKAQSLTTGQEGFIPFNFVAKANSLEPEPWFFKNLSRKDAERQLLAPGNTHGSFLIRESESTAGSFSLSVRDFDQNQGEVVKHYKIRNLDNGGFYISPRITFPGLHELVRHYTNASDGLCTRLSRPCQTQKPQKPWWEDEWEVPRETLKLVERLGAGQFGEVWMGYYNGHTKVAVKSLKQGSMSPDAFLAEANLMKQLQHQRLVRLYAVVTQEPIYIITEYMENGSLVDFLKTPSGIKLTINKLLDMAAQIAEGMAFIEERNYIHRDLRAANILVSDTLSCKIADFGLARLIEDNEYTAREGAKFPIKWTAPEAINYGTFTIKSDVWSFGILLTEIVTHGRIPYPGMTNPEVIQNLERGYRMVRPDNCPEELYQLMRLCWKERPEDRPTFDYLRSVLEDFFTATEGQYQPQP
Chain of Mast/stem cell growth factor receptor Kit (Homo sapiens), P10721 [D816V] (P10721 whole entry D816V): as the sequence (P10721 whole entry T670I) above, with I670T, D816V counted along it
Chain of Mast/stem cell growth factor receptor Kit (Homo sapiens) (P10721 whole entry): as the sequence (P10721 whole entry T670I) above, with I670T counted along it
Chain of Tyrosine-protein kinase JAK1 (Homo sapiens) (P23458 whole entry): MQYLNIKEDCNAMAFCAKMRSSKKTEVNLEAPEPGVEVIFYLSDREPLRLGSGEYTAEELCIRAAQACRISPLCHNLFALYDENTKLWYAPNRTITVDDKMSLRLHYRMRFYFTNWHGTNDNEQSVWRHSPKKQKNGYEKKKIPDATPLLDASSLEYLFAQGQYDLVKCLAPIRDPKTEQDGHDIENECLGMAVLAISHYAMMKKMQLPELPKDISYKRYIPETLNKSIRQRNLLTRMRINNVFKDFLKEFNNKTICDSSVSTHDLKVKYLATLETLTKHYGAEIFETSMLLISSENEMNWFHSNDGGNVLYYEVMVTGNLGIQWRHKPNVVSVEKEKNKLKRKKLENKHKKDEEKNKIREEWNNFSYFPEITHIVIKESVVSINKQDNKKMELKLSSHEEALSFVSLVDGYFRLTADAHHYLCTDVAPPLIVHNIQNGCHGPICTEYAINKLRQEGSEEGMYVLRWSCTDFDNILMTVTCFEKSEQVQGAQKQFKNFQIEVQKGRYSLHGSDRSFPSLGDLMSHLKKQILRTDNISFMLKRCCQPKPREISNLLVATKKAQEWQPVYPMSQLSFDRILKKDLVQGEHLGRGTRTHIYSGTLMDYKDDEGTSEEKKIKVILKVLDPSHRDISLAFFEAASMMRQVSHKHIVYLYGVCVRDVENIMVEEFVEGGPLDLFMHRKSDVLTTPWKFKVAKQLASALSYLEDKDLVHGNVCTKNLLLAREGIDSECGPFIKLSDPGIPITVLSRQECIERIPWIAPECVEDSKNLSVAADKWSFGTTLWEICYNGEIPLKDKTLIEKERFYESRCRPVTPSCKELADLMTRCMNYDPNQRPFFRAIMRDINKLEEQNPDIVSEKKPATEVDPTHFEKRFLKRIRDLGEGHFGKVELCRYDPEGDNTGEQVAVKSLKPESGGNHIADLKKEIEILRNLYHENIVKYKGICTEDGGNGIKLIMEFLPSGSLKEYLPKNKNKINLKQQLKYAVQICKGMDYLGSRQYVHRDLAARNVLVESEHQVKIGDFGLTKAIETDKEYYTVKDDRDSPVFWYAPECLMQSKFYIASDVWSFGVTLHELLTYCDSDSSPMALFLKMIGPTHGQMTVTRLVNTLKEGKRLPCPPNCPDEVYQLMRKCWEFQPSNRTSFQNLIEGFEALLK
Chain of Mast/stem cell growth factor receptor Kit (Homo sapiens), P10721 [V560G] (P10721 whole entry V560G): as the sequence (P10721 whole entry T670I) above, with V560G, I670T counted along it

In the case of `Cn1cc(C=C2C(=O)Nc3cccnc32)c2ccccc21`, the inhibition in test [1] was 15.7%; in test [2], 1.61%; in test [3], -6.11%; in test [4] it was 0.37%; in [5], 2.77%; in test [6], -0.5%. In addition, the inhibition worked out at 4.53% in test [7]; 14.7% in [8]; 54.8% in test [9]; 11.3% in [10]; 52.7% in [11]; 2.87% in test [12]. Moreover, the inhibition in test [13] is 5.81%; in test [14] it was 2.37%; in test [15] it was 19.8%; in test [16], -1.28%; in test [17] it was 3.99%; in test [18], 4.03%. Further, the results for the inhibition in [19] and in test [20] were 25.5% and 2.72%, respectively.
Regarding `CCn1c(-c2nonc2N)nc2c(C#CC(C)(C)O)nc(CN3CCCC3)cc21`, the inhibition in test [1] was 0.72%; in [2], 1.82%; in test [3], 3.25%; in test [4] it was 0.37%; in test [5], -0.34%; in [6], 0.46%. Moreover, the inhibition in [7] is 1.49%; in [8], 5.26%; in test [9], 20.1%; in test [10], -3.09%; in [11], 0.93%; in test [12] it was -0.84%. Further, the inhibition in test [13] is 1.18%; in test [14] it was -0.82%; in test [15], -3.13%; in test [16] it was 1.79%; in test [17], 4.31%; in test [18], -0.53%. For the same compound, the inhibition in [19] is 1.3%; in test [20], 0.56%.
Regarding `c1cnn2ncc(-c3ccnc(Nc4ccc5c(c4)OCCO5)n3)c2c1`, the inhibition stood at 5.82% in [1]; 8.27% in test [2]; 19.7% in test [3]; 2.1% in test [4]; 20.6% in test [5]; 1.94% in test [6]. Besides, the inhibition amounted to 46% in [7]; 9.54% in test [8]; 37.4% in test [9]; 95% in test [10]; 106% in test [11]; 3.21% in [12]. The inhibition in test [13] is 9.72%; in test [14] it was 49.2%; in [15] it was 93.3%; in test [16], 38.1%; in test [17], 83.5%; in test [18], 3.28%. The inhibition turned out to be 9.06% in [19] and 6.2% in test [20].
Take `CC1=C(C(=O)Nc2ccc3[nH]ncc3c2)C(c2ccc3ccccc3c2)CC(=O)N1` (stereo not given): the inhibition in [1] was 14.2%; in [2], 4.05%; in test [3], 29.5%; in [4] it was 2.05%; in test [5], 25.8%; in test [6], 0.88%. For the same compound, the inhibition in test [7] was 30.9%; in [8] it was 5.3%; in test [9], 12.5%; in test [10], 2.51%; in test [11] it was 7.55%; in [12], 0.15%. Also, the inhibition is -0.63% in test [13]; 1.53% in test [14]; 2.53% in [15]; 1.45% in test [16]; 2.17% in [17]; 21.1% in test [18]. Also, the results for the inhibition in test [19] and in test [20] were 64.3% and 2.82%, respectively.
As for `CS(=O)(=O)CCNCc1ccc(-c2ccc3ncnc(Nc4ccc(OCc5ccccc5)c(Cl)c4)c3c2)o1`, the inhibition in [1] is 1.43%; in test [2], -0.15%; in test [3], 1.78%; in test [4], -0.29%; in [5], 1.05%; in [6], 0.91%. Further, the inhibition was determined as 2.44% in [7]; 6.23% in test [8]; 14.2% in test [9]; 2.73% in [10]; 1.79% in [11]; 0.03% in test [12]. The inhibition turned out to be 2.97% in [13]; 1.42% in test [14]; 1.36% in test [15]; 7.05% in test [16]; 1.37% in test [17]; 1.77% in test [18]. Also, the inhibition was determined as 9.7% in test [19] and 0.32% in test [20].
